INS promoter inh – TRM-6 insulin promoter activity inhibition | TRM-6 cells (human fetal islet line), insulin promoter-eGFP reporter, imaging; reporter expression induced with tamoxifen | inhibition, % at 2 µM | 130,000 compounds, 0.9% hits | AID 1273;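 active = inhibition above the mean plus 3 SD, with well images judged a real hit on visual review, cut at about 60% in these data, passing the limit was not always enough; inconclusive = inhibition over the cutoff but images rejected on review; inactive = inhibition not above the cutoff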
S1P4 antag – human S1P4 receptor antagonism. AID 1510. S1P4-expressing cells, antagonist mode, reporter read-out. inhibition, % at 4.98 µM. O95977. 220,000 compounds, 0.26% hits; in the data active = inhibition above about 29%;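 note: 0% = wells stimulated with agonist and 100% = vehicle wells without agonist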
Target sequence (O95977 whole entry, looked up): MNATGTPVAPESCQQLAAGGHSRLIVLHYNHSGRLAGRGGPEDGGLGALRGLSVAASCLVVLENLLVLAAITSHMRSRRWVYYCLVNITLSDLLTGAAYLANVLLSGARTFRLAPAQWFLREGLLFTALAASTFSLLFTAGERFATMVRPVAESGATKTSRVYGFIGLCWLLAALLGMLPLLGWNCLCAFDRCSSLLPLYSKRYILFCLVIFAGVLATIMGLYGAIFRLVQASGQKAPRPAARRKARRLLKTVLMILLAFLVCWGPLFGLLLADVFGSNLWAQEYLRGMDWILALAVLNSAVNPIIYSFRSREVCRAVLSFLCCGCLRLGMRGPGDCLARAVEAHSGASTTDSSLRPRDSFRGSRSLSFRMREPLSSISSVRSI
S1P3 antag – S1P3 (human) receptor antagonism. Q99500. CHO S1P3 NFAT-BLA reporter, FRET fluorescence, antagonist mode. inhibition, % at 4.98 µM. 170,000 compounds, 0.27% hits;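 active = inhibition above the plate cutoff, the mean inhibition of test wells on that plate plus 3 SD, cut at about 28% in these data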;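 note: cells challenged with S1P at its EC80 of 0.8 µM; blue over green emission ratio from cleaved BLA substrate after 4 h stimulation; 0% = S1P-stimulated wells and 100% = unstimulated DMSO-only wells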
EP2 modulator – modulates human prostaglandin E2 receptor EP2 signaling. induction, % at 25 µM. EP2-expressing cells, cAMP HTRF FRET, PGE2 co-stimulation. 260,000 compounds, 0.83% hits. P43116;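 active = compounds whose cAMP rise, as percent of the full-agonist control response, exceeds 60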;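 note: rat C6 glioma line stably carrying human EP2 under a CMV promoter; the protocol text gives 20 µM as final concentration; 100% = response of wells given 1 µM PGE2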
PGE2 EP2 inh – blocks the human prostaglandin E2 receptor EP2 | C6 glioma cells expressing human EP2, cAMP TR-FRET; cells stimulated with saturating PGE2 | P43116 | 260,000 compounds, 0.52% hits | AID 1422 | inhibition, % at 25 µM;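 active = percent inhibition above 40 after rounding to a whole number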;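 note: rat C6 glioma host cells with rolipram phosphodiesterase inhibitor present; the protocol text gives 20 µM as final concentration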
S1P4 ag – agonists of human S1P4 receptor; O95977; S1P4-expressing cell line, agonist reporter assay; 220,000 compounds, 0.35% hits; AID 1509; activation, % at 4.98 µM; in the data active = activation above about 11%;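 note: 0% = DMSO vehicle and 100% = reference agonist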
S1P4 agonist cf – confirmation of human S1P4 receptor agonists; shares compounds with S1P4 ag; AID 1523; S1P4 agonist cell-based reporter assay; 740 compounds, 7% hits; activation, % at 4.98 µM; in the data active = activation above about 12%;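 note: 0% = vehicle and 100% = full reference agonist response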
S1P1 ag – activates human S1P1, counter-screen for S1P4 agonists; shares compounds with S1P4 ag; S1P1 agonist cell-based assay, activation; activation, % at 4.98 µM; 740 compounds, 4% hits; AID 1563; in the data active = activation above about 21%;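 note: 0% = vehicle wells and 100% = reference agonist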
* marks the source's active call; other numbers are inactive results; ? = inconclusive; · = no result shown. A selection: hits, their analogues and other compounds. The true share with any hit is near 2.4%.

SMILES | INS promoter inh | S1P4 antag | S1P3 antag | EP2 modulator | PGE2 EP2 inh | S1P4 ag | S1P4 agonist cf | S1P1 ag
Cc1nn(C)cc1CNC(=O)CSc1nc2c(c(C(F)(F)F)n1)CCc1ccccc1-2 | · | · | · | -82 | 9 | · | · | ·
Cc1cc(C)nc(SCc2nnc(SCC(=O)O)n2-c2ccccc2)n1 | · | -4 | 10 | 22 | 5 | 14* | -3 | -3
O=C(O)c1ccc(Br)cn1 | 53 | 2 | -28 | 10 | 13 | 27* | -2 | 2
Cc1nc(Cl)c2c(n1)NC1=C(O2)C(=O)CCC1 | · | -3 | -6 | -39 | 3 | 14* | -2 | 4
COc1ccc2cc(C#N)c(SCC(=O)N3CCCC(C)C3)nc2c1 (stereo unspecified) | · | · | · | -23 | 5 | · | · | ·
CC(=O)Nc1nn(C)c2nc(C)cc(C)c12 | · | 2 | -7 | -13 | 12 | 28* | -2 | 0
N#CCSc1nnc(N)s1 | 0 | -20 | -8 | 10 | 12 | 1 | · | ·
CC[C@H](Cn1nc(-c2ccc(OC)cc2)ccc1=O)NC(=O)c1ccccn1 | · | · | · | -23 | · | · | · | ·
Cc1ccc(N=Cc2nc(-c3ccc(C)cc3)oc2O)cc1 | · | 0 | 12 | 7 | 0 | 15* | -1 | -4
CC(C)c1ccc(OCC(=O)Nc2nc3ccc(S(C)(=O)=O)cc3s2)cc1 | · | · | · | 7 | 7 | · | · | ·
Cc1ccc(OCC(=O)N/N=C/c2ccc3c(c2)OCO3)cc1C | -3 | 13 | -2 | -63 | 1 | 12* | -2 | 1
O=C1NC(c2ccco2)Nc2sc3c(c21)CCN(Cc1ccccc1)C3 (stereo unspecified) | · | -31 | -26 | -16 | 14 | 15* | 0 | 6
Oc1cccc(/C=N/Nc2cc(N3CCOCC3)nc(N3CCOCC3)n2)c1 | 11 | 2 | 10 | -7 | 7 | 13* | -2 | -8
O=c1cc(CSc2nc(NCc3ccccc3)c3ccccc3n2)nc2ccc(Cl)cn12 | 21 | -18 | 5 | 16 | 5 | 28* | -2 | -4
Cc1sc2nc(C(C)C)n3c(SCC(=O)Nc4ccc5c(c4)OCO5)nnc3c2c1C | · | · | · | -6 | 8 | · | · | ·
O=S(=O)(NC1CCCCC1Nc1ccccc1)c1ccccc1 (stereo unspecified) | 3 | -12 | -3 | 34 | 5 | 16* | -2 | 3
O=C(Nc1ccc2oc(-c3ccncc3)nc2c1)c1ccc(F)cc1 | 0 | -11 | 1 | 11 | 9 | 20* | -2 | 0
CCOC(=O)N1CCN(C(=O)CSCc2ccc(C)cc2)CC1 | 47 | -8 | · | -5 | -1 | 0 | · | ·
Cn1ccnc1C1(O)CC2CCC(C1)N2C(=O)Nc1ccc(F)cc1 (stereo unspecified) | · | · | · | -46 | · | · | · | ·
CCc1nnc(NC=C2C(=O)OC(C)(C)OC2=O)s1 | · | 5 | 2 | -8 | 8 | 18* | -1 | 3
CCc1nc(N)c(C#N)c(-c2ccncc2)c1C | -11 | -15 | -24 | 27 | 5 | 0 | · | ·
Cc1ccc(CCC(=O)Nc2ccccc2F)s1 | 0 | -8 | -1 | -19 | 10 | 185* | -2 | -3
CCc1ccc(-c2csc(NC(=O)C3CCCO3)c2C(=O)OC(C)C)cc1 (stereo unspecified) | · | 8 | · | 57 | 6 | 1 | · | ·
O=C(CCc1nc2ccccc2[nH]1)NCc1ccc2c(c1)OCO2 | -40 | -4 | -40 | -37 | 11 | -1 | · | ·
Cc1nn(C2CCS(=O)(=O)C2)c(Cl)c1/C=C/C(=O)OCC(=O)Nc1ccccc1[N+](=O)[O-] (stereo unspecified) | · | -9 | -2 | 0 | 3 | 1 | · | ·
Cc1ccc(CNC(=O)C2CN(S(C)(=O)=O)c3cc(Cl)ccc3O2)cc1 (stereo unspecified) | -16 | -23 | -13 | -37 | 4 | 63* | -2 | 3
Cn1cc(-c2cc(C(=O)NC3(c4cccc(F)c4)CCCC3)[nH]n2)cn1 | · | · | · | -50 | 6 | · | · | ·
COc1ccc(Nc2ncnc3c2cnn3-c2ccccc2)cc1OC | · | -5 | 23 | -1 | 16 | 0 | · | ·
O=C(c1ccc2nc(-c3ccco3)c(-c3ccco3)nc2c1)N1CCSCC1 | · | · | · | -59 | 9 | · | · | ·

Bioassay records from PubChem BioAssay.
